{"source": "PubChem BioAssay AID624305", "about": "(National Center for Advancing Translational Sciences (NCATS), 2012)", "note": "Results filed as inconclusive are left out. Activity calls are given as the source filed them. The call rests on the fitted dose curve; in most records, active means well fitted activation curve with a large enough effect; inconclusive means small, poorly fitted or top-dose-only effect; inactive means no such curve, though single readings can be large or run the other way. Potency means the concentration at half of the fitted maximal effect."}
{"experiment": "qHTS assay for re-activators of p53 using a Luc reporter: Hit Validation; further: nearly all actives have a fitted effect of over 75% in size", "conditions": "p53-responsive luciferase reporter cells, luminescence, H1299 line expressing heat-sensitive Ala138Val p53; series mostly up to 46.1 µM", "summary_of_the_method": "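H1299 (p53-null) cells stably carrying p53-A138V and a BP100-luciferase reporter, 1000 cells/well, treated 24 h at 37 deg C. Compounds at several concentrations, 1:5 dilution; nocodazole control; luminescence read after 10 min with detection reagent.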"}
{"smiles": "Cc1c(C(=O)NC2=NCCS2)oc2ccccc12", "Potency": "580 nM (active)"}
{"smiles": "CC(C)(C)NC(=O)C(c1ccc(Cl)cc1)N(CCO)C(=O)c1snc(C(N)=O)c1N", "note": "(stereo not given)", "Potency": "inactive"}
{"smiles": "Cc1ccsc1/C=N/Nc1nc2ccccc2[nH]1", "Potency": "1300 nM (active)"}
{"smiles": "c1ccc2nc(-c3ccc(N4CCOCC4)cc3)ccc2c1", "Potency": "164 nM (active)"}
{"smiles": "Cc1cc(C)c2nc(NNC(=O)c3ccc(S(=O)(=O)N4CCc5ccccc5C4)cc3)sc2c1", "Potency": "inactive"}
{"smiles": "N#Cc1cc2c(nc1SCC(=O)Nc1nccs1)CCCCC2", "Potency": "206 nM (active)"}
{"smiles": "OC1(C2(O)CC(c3ccccc3)ON2)CCCCC1", "note": "(stereo not given)", "Potency": "inactive"}
{"smiles": "Cc1ccc(C(=O)CN2C(=O)NC3(CCCCC3C)C2=O)s1", "note": "(stereo not given)", "Potency": "inactive"}
{"smiles": "Cc1occc1C(=O)NNC(=S)Nc1ccccc1C(F)(F)F", "Potency": "13000 nM (active)"}
{"smiles": "CC(C)c1ccc(NC(=O)c2snc3ccc(Cl)cc23)cc1", "Potency": "5800 nM (active)"}
{"smiles": "O=C(NC1CCCCC1)c1ccc(-c2ccccc2F)o1", "Potency": "3660 nM (active)"}
{"smiles": "Cc1ccn2c(c1)nc(=S)n2C(=O)c1ccccc1", "Potency": "731 nM (active)"}
{"smiles": "CCc1ccc(-n2cc(-c3ccc([N+](=O)[O-])cc3)[nH]c2=S)cc1", "Potency": "inactive"}
{"smiles": "C=CCn1c(P(C)(=O)O)nc2ccccc21", "Potency": "inactive"}
{"smiles": "Fc1ccccc1/C=C/c1ccc2ccccc2n1", "Potency": "731 nM (active)"}
{"smiles": "CC(C)OC(=O)CCCCCN1C(=O)CSC1=S", "Potency": "inactive"}
{"smiles": "O=C(CNS(=O)(=O)c1cccc(Cl)c1)Nc1ccc(-c2nc3ccccc3s2)cc1", "Potency": "16400 nM (active)"}
{"smiles": "COc1cccc(C2(c3cccc(OC)c3)CC2C(=O)Nc2cccc3ccccc23)c1", "note": "(stereo not given)", "Potency": "inactive"}
{"smiles": "Cc1cc(C(=O)COC(=O)c2cccc(O)c2)c(C)n1C1CC1", "Potency": "130 nM (active)"}
{"smiles": "CCCN1CCC(NC(=O)Cc2ccc(C)cc2)CC1", "Potency": "inactive"}
